# Source: the antibiotic and cytotoxicity screens of Wong et al. (2023)
# About 1,500 (3.8%) of roughly 39,000 compounds were called active. Only a selection was taken, and actives are over-represented in it overall.
# System: HSkMC (human skeletal muscle cells)
# Experiment: cytotoxicity call (relative viability < 0.9)
# Settings: 10 µM
row,Structure (SMILES),cytotoxicity call
1,C=CC(=O)N1CC[C@@H](Oc2nc(Nc3ccc(N4CCC(N5CCN(C)CC5)CC4)cc3)c(C(N)=O)nc2CC)C1,active
2,COc1ccc(CN(C)C[C@@H]2Oc3ccc(NC(=O)C4CC4)cc3CC(=O)N([C@@H](C)CO)C[C@@H]2C)cc1,inactive
3,C[C@H]1CN([C@@H](C)CO)C(=O)c2cc(NC(=O)Nc3cccc4ccccc34)ccc2O[C@@H]1CN(C)Cc1ccc(C(=O)O)cc1,inactive
4,CC(=O)N1C[C@@H](NC(=O)c2nccn2C)[C@@H]2OCCC[C@@H]21,inactive
5,O=C1CN(S(=O)(=O)Cc2ccccc2)C[C@@H]2[C@@H](c3ccc(C#Cc4cccc(F)c4)cc3)[C@@H](CO)N12,active
6,COc1ccccc1C#Cc1ccc2c(c1)O[C@H](CN(C)Cc1cncnc1)[C@H](C)CN([C@H](C)CO)S2(=O)=O,inactive
7,COc1ccc2c3c([nH]c2c1)[C@@H](CO)N(Cc1ccc(cc1)Cl)C[C@]13CCN(CC1)Cc1ccccc1,active
8,C=CCNC(=O)[C@H]1[C@@H]2C(=O)O[C@@H](c3ccccc3)[C@@H](c3ccccc3)N2[C@@H](c2ccccc2OCCO)[C@]12C(=O)Nc1ccc(C#CC3=CCCCC3)cc12,active
9,O=C(CCCN1CCC(O)(c2ccc(Cl)cc2)CC1)c1ccc(F)cc1,inactive
10,C[C@@H]1CCCCO[C@@H](CN(C)Cc2ccc(C(F)(F)F)cc2)[C@@H](C)CN([C@@H](C)CO)C(=O)c2cc(NC(=O)Nc3ccc(C(F)(F)F)cc3)ccc2O1,active
11,CC(NCCc1ccc(O)cc1)C(O)c1ccc(O)cc1.Cl (configuration not stated),inactive
12,C[C@H]1CCCCO[C@H](CN(C)Cc2ccc(Cl)c(Cl)c2)[C@@H](C)CN([C@@H](C)CO)C(=O)c2cc(NC(=O)CCC(F)(F)F)ccc2O1,inactive
13,O=C(C[C@H]1CC[C@@H]2[C@H](COC[C@@H](O)CN2C(=O)c2cccnc2)O1)NCC1CC1,inactive
14,NC(=O)c1ncn([C@@H]2O[C@H](CO)[C@@H](O)[C@H]2O)n1,inactive
15,[N-]=[N+]=N[C@]1(CO)O[C@@H](n2ccc(N)nc2=O)[C@H](O)[C@@H]1O,inactive
16,C[C@H]1CN([C@@H](C)CO)C(=O)c2c(c3ccccc3n2C)-c2ccccc2CO[C@@H]1CN(C)C(=O)Nc1cccc(C(F)(F)F)c1,inactive
17,Cc1cc(C(=O)Nc2cccc3c2O[C@@H](CN(C)C(=O)Nc2ccc4c(c2)OCO4)[C@@H](C)CN([C@H](C)CO)C3=O)n(C)n1,inactive
18,C=CCNC(=O)CSc1nc(=O)cc(N)[nH]1,inactive
19,COCC(=O)Nc1ccc2c(c1)OC[C@@H](C)N(C(=O)Cc1cccnc1)C[C@@H](C)[C@@H](OC)CN(C)C2=O,inactive

row,Structure (SMILES),cytotoxicity call
1,Nc1ccn([C@H]2CC[C@@H](CO)O2)c(=O)n1,inactive
2,C[C@H](CO)N1C[C@H](C)[C@H](CN(C)S(=O)(=O)c2cn(C)cn2)Oc2ncc(C3=CCCC3)cc2C1=O,inactive
3,Cc1ccc(-c2ccc3c(c2)O[C@@H](CN(C)C(=O)Nc2ccc(C(F)(F)F)cc2)[C@H](C)CN([C@H](C)CO)S3(=O)=O)cc1,active
4,C[C@@H]1CCCCO[C@H](CN(C)Cc2ccc(C(F)(F)F)cc2)[C@H](C)CN([C@@H](C)CO)C(=O)c2cc(NC(=O)NC3CCCCC3)ccc2O1,active
5,O=C1CNC(=O)N1C1CCNCC1,inactive
6,C[C@@H]1CN([C@@H](C)CO)C(=O)c2cc(NS(=O)(=O)c3ccc(F)cc3)ccc2O[C@H]1CN(C)Cc1ccc(Cl)c(Cl)c1,active
7,COc1ccc(-c2coc3cc(O)cc(OC)c3c2=O)cc1,inactive
8,C[C@H]1CN([C@@H](C)CO)C(=O)Cc2cc(NS(C)(=O)=O)ccc2O[C@H]1CN(C)Cc1ccc(C(F)(F)F)cc1,inactive
9,C[C@H](CCC(=O)NCCS(=O)(=O)O)[C@H]1CC[C@H]2[C@@H]3[C@H](O)C[C@@H]4C[C@H](O)CC[C@]4(C)[C@H]3C[C@H](O)[C@]12C,inactive
10,CCC[C@@H]1C[C@@H](C(=O)N[C@H]([C@H]2O[C@H](SC)[C@H](O)[C@@H](O)[C@H]2O)[C@@H](C)Cl)N(C)C1,inactive
11,CCC(=O)N1CCN(c2ccc(-n3c(=O)ccc4cnc5ccc(-c6cnc7ccccc7c6)cc5c43)cc2C(F)(F)F)CC1,active
12,COCC#Cc1ccc2c(c1)O[C@H](CN(C)S(=O)(=O)c1ccc(F)cc1)[C@@H](C)CN([C@H](C)CO)S2(=O)=O,inactive
13,C[C@@H]1CCCCO[C@H](CN(C)Cc2ccc(C(=O)O)cc2)[C@H](C)CN([C@H](C)CO)C(=O)c2cc(NC(=O)Nc3ccc(F)cc3)ccc2O1,inactive
14,C[C@H]1CN([C@@H](C)CO)C(=O)Cc2cc(NC(=O)Nc3ccc(C(F)(F)F)cc3)ccc2O[C@H]1CN(C)CC1CCCCC1,active
15,CO[C@@H]1CN(C)C(=O)c2cc(NC(=O)Nc3ccccc3F)ccc2OC[C@@H](C)N(CCC(F)(F)F)C[C@H]1C,inactive
16,C[C@@H]1CN([C@H](C)CO)C(=O)Cc2cc(NS(=O)(=O)c3ccccc3)ccc2O[C@H]1CN(C)Cc1ccc(-c2ccccc2)cc1,active
17,COc1ccc(S(=O)(=O)N(C)C[C@@H]2OCCCC[C@@H](C)Oc3ccc(NS(=O)(=O)c4cn(C)cn4)cc3C(=O)N([C@@H](C)CO)C[C@H]2C)cc1,inactive
18,C[C@H]1CN([C@@H](C)CO)C(=O)c2cc(NS(=O)(=O)c3cn(C)cn3)ccc2O[C@@H]1CN(C)Cc1ccc(C(=O)O)cc1,inactive
19,C[C@@H]1CN([C@H](C)CO)C(=O)Cc2cc(NC(=O)Cc3cn(C)c4ccccc34)ccc2O[C@H]1CN(C)Cc1ccc(-c2ccccc2)cc1,active

row,Structure (SMILES),cytotoxicity call
1,C[C@H]1CCCCO[C@H](CN(C)Cc2ccc(C(F)(F)F)cc2)[C@@H](C)CN([C@@H](C)CO)C(=O)c2cc(NC(=O)C3CCCCC3)ccc2O1,inactive
2,C[C@H](CO)N1C[C@H](C)[C@@H](CN(C)C(=O)CN2CCOCC2)Oc2ncc(C#C[C@@H](C)O)cc2C1=O,inactive
3,COc1ccc(S(=O)(=O)Nc2ccc3c(c2)C(=O)N([C@H](C)CO)C[C@H](C)[C@@H](CN(C)Cc2ccc(Oc4ccccc4)cc2)O3)cc1,active
4,Cc1noc(C)c1S(=O)(=O)Nc1ccc2c(c1)CC(=O)N([C@@H](C)CO)C[C@@H](C)[C@@H](CN(C)Cc1ccc(-c3ccccc3)cc1)O2,inactive
5,CC(=O)OC1CCC2(C)C(CC(OC(C)=O)C3(C)C2CCC2(C)C(c4ccoc4)OC(=O)C4OC423)C1(C)C (stereo not drawn) [3beta-ACETOXYDEOXODIHYDROGEDUNIN ],inactive
6,C[C@@H]1CCCCO[C@@H](CN(C)Cc2ccc(C(=O)O)cc2)[C@@H](C)CN([C@@H](C)CO)C(=O)c2cc(NC(=O)Nc3ccc(C(F)(F)F)cc3)ccc2O1,inactive
7,C[C@@H]1CN([C@@H](C)CO)C(=O)Cc2cc(NC(=O)NC3CCCCC3)ccc2O[C@@H]1CN(C)Cc1ccc(Cl)c(Cl)c1,inactive
8,C[C@@H]1CN([C@@H](C)CO)C(=O)c2cc(NS(C)(=O)=O)ccc2O[C@@H]1CN(C)Cc1ccc(C(F)(F)F)cc1,inactive
9,CN(C)CCCNC(=O)[C@@H]1[C@@H](CO)[C@@H]2Cn3c(ccc(-c4cccc(C(=O)N(C)C)c4)c3=O)[C@H]1N2,inactive
10,O=C(C[C@@H]1C=C[C@@H](NC(=O)c2cccc(F)c2)[C@@H](CO)O1)NCCN1CCCC1,inactive
11,C[C@H]1CCCCO[C@H](CN(C)CC2CC2)[C@@H](C)CN([C@@H](C)CO)C(=O)c2cc(NC(=O)C3CCCCC3)ccc2O1,inactive
12,CCN1C(=O)[C@H]2[C@@H](O)CS[C@H]2C1=O,inactive
13,CC(C)NC(=O)Nc1ccc2c(c1)CC(=O)N([C@H](C)CO)C[C@H](C)[C@@H](CN(C)S(=O)(=O)c1cccs1)O2,inactive
14,C[C@@H]1CCCCO[C@@H](CN(C)Cc2ccc(C(F)(F)F)cc2)[C@H](C)CN([C@@H](C)CO)C(=O)c2cc(NC(=O)Nc3ccccc3)ccc2O1,inactive
15,O=C(O)[C@@H]1CCCNC1,inactive
16,CN(C)CC#Cc1ccc([C@H]2[C@@H](CO)N3CCCCN(C(=O)CN(C)C)C[C@@H]23)cc1,inactive
17,COC(=O)C(Cc1ccccc1)NC(=O)C(N)CC(=O)O (configuration not stated),inactive
18,C[C@@H]1CCCCO[C@@H](CN(C)C(=O)CCC(F)(F)F)[C@H](C)CN([C@@H](C)CO)C(=O)c2cc(NS(=O)(=O)c3cccs3)ccc2O1,inactive
19,C[C@H](CO)N1C[C@H](C)[C@H](CN(C)S(=O)(=O)c2cccs2)Oc2ccc(NS(=O)(=O)c3cccs3)cc2C1=O,inactive
